Source: PubChem BioAssay (NCATS)
Several values for one entry are separate records, joined by “and”; a condition that tells them apart may be missing. Equal entries are not always repeated. Inconclusive results are not listed. Activity calls are given as the source filed them. Unless noted, calls follow the shape of the dose curve; as a rule, active = well fitted curve in the direction sought with a large enough effect; inconclusive = small, poorly fitted or top-dose-only effect, or another doubt; inactive = no such curve, though single readings can be large; an effect the other way counts as inactive or inconclusive.

Tests used:
[1] = qHTS profiling of the MIPE4 collection as inhibitors of Plasmodium falciparum (3D7) proliferation (AID 743344; call rule not given here;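 also: scaled between DMSO vehicle wells and 0.29 µM artemisinin as full inhibition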); conditions: P. falciparum 3D7 in erythrocytes, SYBR Green DNA fluorescence, 72 h; at 28.5 µM unless noted
Procedure, shortened: (§1)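 Parasite DNA was quantified by SYBR Green I fluorescence (ex 485, em 535 nm) after overnight lysis in saponin/Triton buffer at room temperature. Cultures at 0.3% parasitemia and 2.5% hematocrit were first exposed to compound for 72 h at 37 C; signals were normalised to artemisinin (0.29 uM) and vehicle wells.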

[2] = qHTS profiling of the MIPE4 collection as inhibitors of Plasmodium falciparum (DD2) proliferation (AID 743345; call rule not given here); conditions: P. falciparum Dd2 in erythrocytes, SYBR Green DNA, 72 h; at 28.5 µM unless noted
Procedure, shortened: as §1

[3] = qHTS profiling of the MIPE4 collection as inhibitors of Plasmodium falciparum (DD2) proliferation (Rep 2) (AID 743346; call rule not given here); conditions: P. falciparum Dd2 in erythrocytes, SYBR Green DNA, 72 h; at 28.5 µM unless noted
Procedure, shortened: as §1

[4] = qHTS profiling of the MIPE4 collection as inhibitors of Plasmodium falciparum (HB3) proliferation (AID 743347; call rule not given here;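 also: plate controls were DMSO vehicle wells for no effect and artemisinin wells for full effect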); conditions: P. falciparum HB3 in erythrocytes, SYBR Green DNA, 72 h; at 28.5 µM unless noted
Procedure, shortened: as §1

[5] = High-throughput drug toxicity screening in the BPDCN cell line Gen2.2 (AID 1224824; call rule not given here;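 also: cells exposed to compounds for 48 h before reading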); conditions: Gen2.2 BPDCN cells; at 45.8 µM (top of the series) unless noted
Procedure, shortened: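 Seed 500 exponentially growing Gen2.2 cells/well; add compounds by pin tool; incubate 48 h, 37 °C, 5% CO2; add CellTiter-Glo, 15 min RT; read luminescence. % activity vs DMSO (100%) and bortezomib (0%).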

[6] = High-throughput drug toxicity screening in the BPDCN cell line Cal-1 (AID 1224825; call rule not given here); conditions: Cal-1 BPDCN cell viability, qHTS; at 45.8 µM (top of the series) unless noted
Procedure, shortened: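 Percent activity derived from CellTiter-Glo luminescence, scaling DMSO to 100% and 9.2 uM final bortezomib to 0%. BPDCN Cal-1 cells (500/well, RPMI plus 10% FBS) incubated with compounds 48 hours at 37C before reading.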

[7] = qHTS assay for measurement of the activity of small molecule inhibitors on Zika virus induced Caspase-3 activity in human iPSC derived neural progenitor cells (hNPCs) (AID 1224857); also: nearly all actives have a fitted effect of over 65% in size; also: potency is read from the fitted curve at half-maximal effect
Procedure, shortened: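 Percent inhibition of virus-induced caspase-3/7 luminescence (Caspase-Glo), scaled between uninfected cells and Zika-infected cells. hNPCs received compound 1 hr before ZIKV at 2 FFU/cell, with 6 hours infection at 37 C.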

[8] = qHTS assay for measurement of the activity of small molecule inhibitors on Zika virus induced Caspase-3 activity in human astrocytoma cells (AID 1224859);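 also: plate controls were ZIKV-infected untreated cells for no effect and uninfected cells for full effect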
Procedure, shortened: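 Luminescent caspase-3/7 read-out (30 min reagent, room temperature) in human SNB-19 cells infected 6 h with ZIKV (2 FFU/cell) after 1 h compound pre-incubation; Data were normalised to uninfected and infected wells.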

[9] = qHTS Screen of the MIPE 4.0 Collection Against Ewings Sarcoma (TC71) (AID 1259253); also: nearly all actives have a fitted effect of over 40% in size; also: potency is read from the fitted curve at half-maximal effect
Procedure, shortened: (§2)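 CellTiter-Glo luminescence after 48 h compound exposure (titration) gave viability; percent activity used DMSO-treated cells as no inhibition and medium-only wells as full inhibition. Cells grown in RPMI/5% FBS, dosed 4 h post-seeding.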

[10] = qHTS Screen of the MIPE 4.0 Collection Against Ewings Sarcoma (EW8) (AID 1259255); also: nearly all actives have a fitted effect of over 35% in size; also: potency is read from the fitted curve at half-maximal effect;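 as to viability: 100% = DMSO-treated cells and 0% = medium-only wells without cells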
Procedure, shortened: as §2

[11] = qHTS Screen of the MIPE 4.0 Collection Against Ewings Sarcoma (TC32) (AID 1259256); also: nearly all actives have a fitted effect of over 45% in size; also: potency is read from the fitted curve at half-maximal effect
Procedure, shortened: as §2

[12] = P-glycoprotein substrates identified in KB-3-1 adenocarcinoma cell line, qHTS therapeutic library screen (AID 1346986); also: nearly all actives have a fitted effect of over 60% in size;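 also: potency is read from the fitted curve at half-maximal effect; potency is for cytotoxicity meaning loss of cell viability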
Procedure, shortened: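 Viability read by CellTiter-Glo after 72 h compound exposure in dose-response of KB-3-1 and KB-8-5-11 (P-gp-high) cells. Hits needed AC50 < 10 uM, >50% maximum response and curve class -1.1 to -2.4. Cherry-picks retested ± tariquidar, including pcDNA/MDR-19 HEK-293 pair.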

[13] = P-glycoprotein substrates identified in KB-8-5-11 adenocarcinoma cell line, qHTS therapeutic library screen (AID 1346987); also: nearly all actives have a fitted effect of over 65% in size; also: potency is read from the fitted curve at half-maximal effect
Procedure, shortened: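 Luminescence from CellTiter-Glo, read 5 min after addition, quantified survival of KB-8-5-11 (P-gp-overexpressing) cells exposed to compounds for 72 h. AC50 was derived from concentration-response curves.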

[14] = qHTS Screen of the MIPE 4.0 Collection Against Ewings Sarcoma (RDES) (AID 1259252); also: nearly all actives have a fitted effect of over 35% in size; also: potency is read from the fitted curve at half-maximal effect
Procedure, shortened: as §2

[15] = qHTS profiling for inhibitors of Plasmodium falciparum (3D7) proliferation (AID 743322);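 also: infected erythrocytes exposed to compound for 72 h before lysis; 100% = DMSO vehicle wells and 0% = 0.29 µM artemisinin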; conditions: P. falciparum 3D7 proliferation; at 28.7 µM (top of the series)
Procedure, shortened: as §1

[16] = qHTS profiling for inhibitors of Plasmodium falciparum (DD2) proliferation (AID 743323; call rule not given here); conditions: lower = more inhibition; at 28.7 µM (top of the series)
Procedure, shortened: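 SYBR Green fluorescence (ex 485, em 535 nm) of lysed cultures gives parasite DNA content; wells normalized to artemisinin (0.29 uM) and DMSO controls. Infected red cells: 0.3% parasitemia, 2.5% hematocrit, 72 h, 37 C.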

[17] = qHTS profiling for inhibitors of Plasmodium falciparum (HB3) proliferation (AID 743324); conditions: Plasmodium falciparum HB3 blood-stage proliferation; at 28.7 µM (top of the series);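 also: 100% = DMSO vehicle wells and 0% = artemisinin-treated control wells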
Procedure, shortened: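 SYBR Green fluorescence (485 ex/535 em) of lysed cultures, incubated overnight at room temperature in the dark, quantifies parasite DNA. Infected erythrocytes at 0.3% parasitemia and 2.5% hematocrit were exposed 72 h; values normalized to DMSO and 0.29 uM artemisinin controls.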

| Compound | parasite growth, % of DMSO control [1] | parasite growth remaining, % of DMSO control (lower = more inhibition) [2] | parasite growth, % of control (lower = inhibition) [3] | growth, % of control [4] | cell viability, % of control (lower = more cytotoxic) [5] | viability (% of control) [6] | Potency [7] | Potency [8] | Potency [9] | Potency [10] | Potency [11] | Potency [12] | Potency [13] | Potency [14] | remaining parasite growth % (stronger effect = lower value) [15] | activity, percent of control [16] | remaining proliferation (% of control), lower = more inhibition [17] |
| --- | --- | --- | --- | --- | --- | --- | --- | --- | --- | --- | --- | --- | --- | --- | --- | --- | --- |
| COc1ccc(Nc2cc(-c3cnc(N)nc3)nc(N3CCOCC3)n2)cn1 | 16.3% | 11.1% | 27.1% | 6.14% | 28.9% | 25.7% | inactive | inactive | 14.8 µM (active) | 11.8 µM (active) | 5.26 µM (active) | 1.46 µM (active) | 1.48 µM (active) | – | – | – | – |
| Cc1cn([C@@H]2O[C@H](CO)[C@@H](O)[C@H]2F)c(=O)[nH]c1=O | 100% | 94.7% | 78.6% | 323% | 189% | 72.5% | inactive | inactive | inactive | inactive | inactive | inactive | inactive | – | – | – | – |
| Oc1ccc(-c2ccc(-c3cc(Nc4cccc(CNC5CC5)c4)n[nH]3)cc2)c(O)c1 | 9.07% | – | 20% | 3.25% | 2.13% | 3.58% | inactive | inactive | 1.87 µM (active) | 1.87 µM (active) | 5.9 µM (active) | – | – | 1.48 µM (active) | – | – | – |
| C=CC(=O)N1CCc2ccc(-n3c(=O)ccc4cnc5ccc(-c6cnn(C)c6)cc5c43)cc21 | 5.53% | 8.35% | 8.38% | 4.27% | 1.99% | 2.44% | inactive | inactive | 3.32 µM (active) | 3.32 µM (active) | 3.32 µM (active) | 3.99 µM (active) | – | – | – | – | – |
| COc1cc(C)c(C=CC(C)=CC=CC(C)=CC(=O)O)c(C)c1C | 85.8% | 115% | 85.9% | 83.1% | 336% | 94.9% | inactive | inactive | – | inactive | inactive | inactive | inactive | inactive | – | – | – |
| Cc1cnc(Nc2ccc(CN3CCOCC3)cc2)nc1Nc1cccc(S(=O)(=O)NC(C)(C)C)c1 | 4.59% | 8.36% | 16.8% | 4.53% | 1.99% | 3.36% | inactive | inactive | – | 2.64 µM (active) | 3.32 µM (active) | – | 3.32 µM (active) and 1.84 µM (active) | 3.32 µM (active) | – | – | – |
| CC(=CC(=O)Nc1ccccc1C(=O)O)c1ccc2ccccc2c1 | 383% | 110% | 133% | 674% | 115% | 77.7% | inactive | inactive | 13.2 µM (active) | 10.5 µM (active) | 9.35 µM (active) | – | – | 4.18 µM (active) | – | – | – |
| CN(C)c1ccc2cc(C(=O)N[C@@H](CCCN=C(N)CCl)C(=O)NCc3ccccc3)ccc2c1 | 5.85% | 8.25% | 9.19% | 9.16% | 1.99% | 2.66% | 20.9 µM (active) | inactive | – | 9.35 µM (active) | 7.43 µM (active) | – | inactive | 0.833 µM (active) | 6.68% | 11.8% | -0.673% |
| CCC(C(=O)O)C1CCC(C)C(C(C)C(O)C(C)C(=O)C(CC)C2OC3(C=CC(O)[C@@]4(CC[C@](C)(C5CC[C@@](O)(CC)C(C)O5)O4)O3)C(C)CC2C)O1 (stereo not given in full) | 9.07% | 6.02% | 7.13% | 16.9% | 16% | 12.3% | inactive | inactive | 1.48 µM (active) | 0.833 µM (active) | 2.64 µM (active) | – | – | 1.18 µM (active) | – | – | – |
| C[C@H](NCc1ccc(OCc2cccc(F)c2)cc1)C(N)=O | 8.15% | 6.14% | 12.8% | 3.17% | 13.6% | 4.81% | inactive | inactive | 14.8 µM (active) | 8.33 µM (active) | 14.8 µM (active) | – | – | 14.8 µM (active) | – | – | – |
| CCN(C(=O)c1c(O)c2c(Cl)cccc2n(C)c1=O)c1ccccc1 | 94.2% | 108% | 78.3% | 102% | 112% | 20.2% | inactive | inactive | – | inactive | inactive | – | inactive | inactive | – | – | – |
| COc1cc(C)c(Sc2cnc(NC(=O)c3ccc(CNC(C)C(C)(C)C)cc3)s2)cc1C(=O)N1CCN(C(C)=O)CC1 (stereo not given) | 7.09% | 11% | 17.2% | 4.86% | 4.37% | 3.38% | inactive | inactive | – | 1.48 µM (active) | 2.96 µM (active) | inactive | inactive | 16.6 µM (active) | 8.84% | 8.81% | 4.6% |
| N#Cc1c(C2CCNCC2)cc(-c2c(O)cccc2OCC2CC2)nc1N | 12% | 12.3% | 15.7% | 5.66% | 7.25% | 5.17% | inactive | inactive | 10.5 µM (active) | 14.8 µM (active) | 14.8 µM (active) | – | – | 14.8 µM (active) | – | – | – |
